According to PubChem BioAssay AID504832 (National Center for Advancing Translational Sciences (NCATS), 2011):
About 18,000 (5.8%) of roughly 310,000 compounds were called active. About 22% were inconclusive and are not listed. This excerpt belongs to a sample that is enriched for actives. Values without a mark were called inactive. The call rests on the fitted dose curve; in most records, active means well fitted inhibition curve with a large enough effect; inconclusive means small, poorly fitted or top-dose-only effect, or another doubt; inactive means no such curve, though single readings can be large or run the other way.

assay: Primary qHTS for delayed death inhibitors of the malarial parasite plastid, 48 hour incubation; conditions: P. falciparum luciferase growth in erythrocytes; series mostly up to 28.7 µM; activity change, negative = inhibition: at the top concentration
Method in brief: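 In quantitative HTS format, infected erythrocytes bearing luciferase-reporter parasites were treated for a single generation at 37 C. Luminescence after adding detection reagent served as the growth measure.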
On the % scale 0 is the no-effect control and ±100 the full control effect; potency means the concentration at half of the fitted maximal effect.

| Compound | activity change, negative = inhibition | Potency |
| --- | --- | --- |
| O=C(NCCNc1ccccc1[N+](=O)[O-])c1ccccc1F | 192% | – |
| CCN(Cc1ccccc1)S(=O)(=O)c1cc2c3c(c1)CCN3C(=O)CC2 | -3.66% | – |
| O=c1[nH]c(N2CCN(Cc3ccc4c(c3)OCO4)CC2)nc2c1CCCC2 | 11.4% [at 5.75 µM] | – |
| CN(Cc1ccccc1)S(=O)(=O)c1nnc(NC(=O)c2ccccc2F)s1 | 0.694% | – |
| CCn1cc(C(=O)NCCCN2CCCCCC2)c(=O)c2cc(S(=O)(=O)N3CCc4ccccc4C3)ccc21 | – | 5.22 µM (active) |
| CC(=O)NCCC(=O)Nc1cc(S(=O)(=O)N2CCCCC2)ccc1Oc1cccc(C)c1 | 28% | – |
| COc1ccc(-c2c3c(=O)n(C)c(=O)n(C)c3cn2NC(C)=O)cc1 | -2.03% | – |
| CC(C)Oc1ccc(CCc2n[nH]c(=S)n2Cc2ccccc2)cc1 | – | 2.08 µM (active) |
| CN(C)CCn1c2c(c(SCC(=O)Nc3ccccc3C(F)(F)F)nc1=O)CCCC2 | 5.64% | – |
| CC(CCN1CCN=C1N(C)C)c1ccccc1 (centres undefined) | -8.95% | – |
| CCCCn1c(CN2CCN(CCO)CC2)nc2ccccc21 | -10.1% | – |
| COc1ccc(C(=O)Nc2ccc(S(=O)(=O)NC(C)C)cc2)cc1 | -6.62% | – |
| O=C(NCCCN1CCOCC1)c1cc(-c2ccccc2F)no1 | 36.9% | – |
| Cc1cc(NC(=O)CSCc2ccccc2C)no1 | 14.7% | – |
| COc1cccc(N(C(=O)c2ccn[nH]2)C2(C(=O)Nc3c(C)cccc3C)CCCCC2)c1 | – | 9.28 µM (active) |
| COc1ccc(Cl)cc1C(=O)NCC#N | -5.62% | – |
| COc1ccc(CCNC(=O)c2c(C)nn(-c3ccccc3)c2Cl)cc1 | 17.6% | – |
| CCOC(=O)C1CCN(C(=O)C2CCN(S(=O)(=O)c3c(C)noc3C)CC2)CC1 | -3.05% | – |
| O=C(CN1CCN(S(=O)(=O)/C=C/c2ccccc2)CC1)Nc1ccc(N2CCOCC2)cc1 | -23.2% | – |
| Cc1occc1C(=O)NC1CCCN(Cc2ccc(CC(C)C)cc2)C1 (centres undefined) | -22.7% | – |
| CC(C)C(=O)N1CC(=O)Nc2ccc(F)cc2C1c1ccc(F)cc1 (centres undefined) | -8.58% | – |
| CCN(CC(=O)Nc1cccc(S(N)(=O)=O)c1)Cc1nc2ccccc2c(=O)[nH]1 | 97.7% | – |
| COc1ccc(OC)c(S(=O)(=O)n2c([N+](=O)[O-])cnc2C)c1 | 17.9% | – |
| O=C(N/N=C/c1cccc(O)c1)c1cc2c(ccc3ccccc32)o1 | -1.63% | – |
| Cc1nnnn1/C(=C\c1ccccc1)C(=O)OCC(=O)N1CC2(C)CC1CC(C)(C)C2 (centres undefined) | – | 11.7 µM (active) |
| N#Cc1cccc(OC(=O)c2ccc3c(=O)n4c(nc3c2)CCC4)c1 | 6.32% | – |
| O=C(c1cccc(S(=O)(=O)Nc2ccccc2Cl)c1)N1CCN(C(=O)c2ccco2)CC1 | -20.7% | – |

| Compound | activity change, negative = inhibition | Potency |
| --- | --- | --- |
| COc1ccc(NC(=O)c2cnc(NS(=O)(=O)c3ccccc3)nc2)cc1 | 25.7% | – |
| COc1ccc(CNC(=O)COC(=O)c2c(C)nn(-c3ccccc3)c2C)cc1OC | -4.91% | – |
| N#CC1(NC(=O)COC(=O)Cc2n[nH]c(=O)c3ccccc23)CCCCC1 | 23.3% | – |
| Cc1ccc2nc(NC(=O)C3CSC4(C)CCC(=O)N34)sc2c1 (centres undefined) | 35.9% | – |
| Cc1nn(-c2ccccc2)c(C)c1C(=O)OCC(=O)NC(=O)NC1CCCCC1 | 1.1% | – |
| Cc1nnc(NC(=O)c2ccc3nccnc3c2)s1 | 43% | – |
| CN(Cc1ccccc1)C(=O)c1ccc(NC2=NC3CS(=O)(=O)CC3S2)cc1 (centres undefined) | 49.1% | – |
| C/C(CC(=O)NCc1ccc(Cl)cc1)=N\NC(=O)COc1ccc(C)cc1Br | 30.4% | – |
| CC1CCc2sc3nc(N4CCN(CCO)CC4)n4ncnc4c3c2C1 (centres undefined) | 17.3% | – |
| c1ccc(-c2noc(-c3cccs3)n2)nc1 | 209% | – |
| O=S(=O)(NC1CCCCC1N1CCC(O)CC1)c1ccc(Cl)cc1 (centres undefined) | 19.7% | – |
| Cc1onc(-c2ccc(Cl)cc2)c1-c1ccnn1S(=O)(=O)c1ccc(Cl)cc1 | – | 1.04 µM (active) |
| CN(CC(=O)Nc1cccc(F)c1)CC(=O)Nc1cccc([N+](=O)[O-])c1 | -21.3% | – |
| COc1ccc(O)c(/C=N/N=C/c2cccc([N+](=O)[O-])c2)c1 | 3.03% | – |
| CCc1nccn1CCC(=O)N1CCCC(N2CCN(c3ccccc3F)CC2)C1 (centres undefined) | -21.7% | – |
| Cc1ccc(-c2nn(-c3ccccc3)cc2/C=C2\SC(=S)N(CCCCCC(=O)O)C2=O)o1 | – | 4.65 µM (active) |
| CCOC(=O)N1CCN(Cc2nc3cc(NC(C)=O)ccc3n2C)CC1 | 19.6% | – |
| O=C(NCCCO)c1cc2c([nH]c3ccccc32)c(-c2ccc(F)cc2)n1 | – | 9.28 µM (active) |
| CC(C)(C)c1ccc(C(CC(=O)O)NS(=O)(=O)Cc2ccccc2)cc1 (centres undefined) | 20.6% | – |
| O=c1c2ccccc2nc(/C=C/c2ccc(F)cc2)n1-c1ccccc1O | – | 13.1 µM (active) |
| COc1cc(N2CCCC2)c(OC)cc1/C=C(/C#N)c1cccc(Br)c1 | – | 14.7 µM (active) |
| O=Cc1c(Nc2ccccc2Cl)nc2ccccn2c1=O | 41.8% | – |
| CC(=O)c1ccc(S(=O)(=O)N2CCC3(CC2)OCCO3)cc1 | -5.09% | – |
| Nc1cc(N)nc(SCc2ccc(Cl)cc2)n1 | 31.1% | – |
| CC(C)(C)OC(=O)NC(Cc1ccccc1)C(=O)NC(CSC1CCCCO1)C(=O)NN (centres undefined) | 29.4% | – |
| COc1cc(OC)cc(-c2c(-c3cccs3)c3cc(-c4ccc(OC)cc4F)ccc3n2C)c1 | – | 13.1 µM (active) |
| CC(C)S(=O)(=O)c1csc(NC(=O)Nc2ccc(Cl)cc2)c1Cl | – | 5.22 µM (active) |
